Test results reported in PubChem BioAssay.
Activity calls are given as the source filed them. No rule for the calls is given here.

experiment: inhibitors of hydroxyurea-induced Chk1 phosphorylation, primary screen, imaging, HeLa, phospho-Chk1 nuclear intensity (AID 1187); conditions: hydroxyurea-induced phospho-Chk1 immunofluorescence imaging, higher = more signal; also: test concentration not given here

**Q.** For COC(=O)[C@@H]1N=C(c2ccc(OCCCO)cc2)O[C@@H]1c1ccccc1, which z-score is on record?
**A.** -0.301 (inactive)

**Q.** With COCCOC(=O)N1C(=O)[C@@]2(c3ccccc31)[C@H](c1ccc(O)cc1)N1[C@H](c3ccccc3)[C@H](c3ccccc3)OC(=O)[C@H]1[C@@H]2C(=O)N1CCN(c2ncccn2)CC1 as the compound, how does the z-score read?
**A.** 0.651 (inactive)

**Q.** With CC(C)[Si]1(C(C)C)OCc2cc(-c3ccc(-c4ccc(Cl)c(Cl)c4)o3)nc(-c3ccccc3)c21 as the compound, how does the z-score read?
**A.** -0.577 (inactive)

**Q.** For [N-]=[N+]=Nc1ccccc1[C@H]1OC(c2ccc(OCCCO)cc2)=N[C@@]1(Cc1ccccc1)C(=O)NCCN1CCOCC1, which z-score is on record?
**A.** 0.205 (inactive)

**Q.** Which z-score does the source give for CC(C)[Si]1(C(C)C)OCc2cc(C3CC3)nc(-c3ccc(Oc4ccccc4)cc3)c21 here?
**A.** -0.358 (inactive)

**Q.** Which z-score does the source give for [N-]=[N+]=Nc1ccccc1[C@@H]1OC(c2ccc(OCCCO)cc2)=N[C@]1(Cc1ccccc1)C(=O)O here?
**A.** 0.168 (inactive)

**Q.** Which z-score does the source give for CO[C@H]1O[C@H](CO)[C@@H](OC(=O)Nc2ccc(Br)cc2)[C@@H]2OC(=O)[C@@H](Cc3ccccc3)C/C=C/C[C@H](Cc3ccccc3)C(=O)O[C@@H]12 here?
**A.** 0.406 (inactive)

**Q.** Which z-score does the source give for CS(=O)(=O)CCOC(=O)C1=CC(c2ccc(CO)cc2)=CC(C2CC2)N(Cc2sc3ccccc3c2Cl)C=C1C(=O)OCCS(C)(=O)=O (stereo unspecified) here?
**A.** 0.137 (inactive)

**Q.** For COC(=O)[C@@]1(Cc2ccccc2)[C@H]2c3cc(C(=O)N(C)C)n(Cc4ccc(C)o4)c3C[C@H]2CN1C(=O)c1ccccc1, which z-score is on record?
**A.** 0.841 (inactive)

**Q.** With CCCC[C@@H](O)C1=C(COC)C[C@H]2C(=O)N(Cc3ccccc3)C(=O)[C@H]2[C@H]1CO as the compound, how does the z-score read?
**A.** 0.274 (inactive)

**Q.** For NC(=O)[C@H]1[C@@H]2C(=O)O[C@@H](c3ccccc3)[C@@H](c3ccccc3)N2[C@@H](c2ccc(OCCO)cc2)[C@]12C(=O)Nc1ccc(C#CCCO)cc12, which z-score is on record?
**A.** -0.838 (inactive)

**Q.** With CCCCC[C@H]1OC[C@@]23C=C(Br)[C@@H](CC12)[C@@]1(CO1)C3=O (stereo partly specified) as the compound, how does the z-score read?
**A.** -0.245 (inactive)

**Q.** With C=C(C(=O)CC[C@H](OC(=O)c1ccccc1-c1ccccc1C(=O)O)c1cccc(OCCO)c1)C(C)C as the compound, how does the z-score read?
**A.** -0.51 (inactive)

**Q.** With C=CCNC(=O)[C@@H]1[C@H]2C(=O)O[C@H](c3ccccc3)[C@H](c3ccccc3)N2[C@H](c2ccc(OCCO)cc2)[C@@]12C(=O)N(C(=O)OCCOC)c1ccc(C#Cc3ccc(OC)cc3)cc12 as the compound, how does the z-score read?
**A.** 0.22 (inactive)

**Q.** Which z-score does the source give for NCCCCCCNC(=O)[C@@H]1C[C@@H]2C(=O)N[C@@H](CCCCN)C(=O)N2[C@@H]1c1ccc(O)cc1 here?
**A.** -0.123 (inactive)

**Q.** For COc1cc2c(cc1O)C=[N+](Cc1sc3ccccc3c1Cl)CC2, which z-score is on record?
**A.** 0.9 (inactive)

**Q.** With CC(C)N1C(=O)c2ccccc2[C@@H](C(=O)NCCN2CCOCC2)[C@@H]1c1ccc(CO)cc1 as the compound, how does the z-score read?
**A.** -0.264 (inactive)

**Q.** For COCCOC(=O)N1C(=O)[C@@]2(c3cc(C#CCCO)ccc31)[C@H](c1ccc(OCCO)cc1)N1[C@H](c3ccccc3)[C@H](c3ccccc3)OC(=O)[C@H]1[C@@H]2C(=O)Nc1nc2ccccc2s1, which z-score is on record?
**A.** -0.355 (inactive)

**Q.** For CCCCN1CC=CC23O[C@@H]4/C=C\CCCOC(=O)C4[C@H]2C(=O)N(CCO)[C@@H]3C1=O (stereo partly specified), which z-score is on record?
**A.** 0.214 (inactive)

**Q.** For Oc1ccc2cc[n+](Cc3cc4c(cc3Br)OCO4)cc2c1, which z-score is on record?
**A.** 0.225 (inactive)

**Q.** For CCOC(=O)C[C@H]1[C@H](OC(=O)c2ccc(C(=O)c3ccccc3)cc2)[C@@H](NC(=O)CC(C)C)c2cc(OCCCO)ccc2N1C(=O)c1ccccc1, which z-score is on record?
**A.** -0.0385 (inactive)

**Q.** For C=CCOC(=O)[C@@H]1[C@H]2C(=O)O[C@H](c3ccccc3)[C@H](c3ccccc3)N2[C@H](c2ccc(OCCOC(=O)[C@@H]3C[C@@H]4C(=O)N[C@@H](CCCC[N+](C)(C)C)C(=O)N4[C@@H]3c3ccc(O)cc3)cc2)[C@@]12C(=O)Nc1ccc(I)cc12, which z-score is on record?
**A.** 0.521 (inactive)

**Q.** Which z-score does the source give for COc1ccc(CCNC(=O)[C@@]2(c3ccc([N+](=O)[O-])cc3)CC(=O)N(C3CCCCC3)[C@@H]2c2ccc(CO)cc2)cc1 here?
**A.** 0.0527 (inactive)

**Q.** Which z-score does the source give for CN(C)C(=O)[C@]1(Cc2ccccc2CN=[N+]=[N-])N=C(c2ccc(OCCCO)cc2)O[C@@H]1c1ccccc1 here?
**A.** -0.266 (inactive)

**Q.** For Cc1ccc(C(C)CC(O)C2C=CC3C(=O)N(c4ccccc4)C(=O)C3N2Nc2ccccc2)o1 (stereo unspecified), which z-score is on record?
**A.** -0.508 (inactive)

**Q.** With O=C(c1ccccc1)N1C(=O)[C@]2(Cc3ccccc31)N=C(c1ccc(OCCCO)cc1)O[C@@H]2c1ccccc1 as the compound, how does the z-score read?
**A.** 0.796 (inactive)
